The list is not random: actives were taken first. Their share in the collection is about 7%.
ATXN viability = cell viability loss in ATXN counter-screen; Potency, µM (titrated, usually from 56.7 µM), actives largely listed as cytotoxic; 0.49% of 400,000 active; AID 651635; S2 cells (HEK-293 line with an ATXN2-luciferase reporter) viability, CellTiter-Fluor protease fluorescence, 24 h; further: potency means the concentration at half of the fitted maximal effect; nearly all actives have a fitted effect of over 40% in size
D3 antag = blocks the human D3 dopamine receptor; 2.5% of 360,000 active; max response, negative = inhibition, %; D3R cells, DiscoveRx beta-arrestin luminescence, antagonist mode; stronger effect = lower value; in the data active means max response below about -50%; inconclusive means no clear call, values can overlap the other calls; further: on the % scale 0 is the no-effect control and ±100 the full control effect
Target sequence (P35462 whole entry, looked up): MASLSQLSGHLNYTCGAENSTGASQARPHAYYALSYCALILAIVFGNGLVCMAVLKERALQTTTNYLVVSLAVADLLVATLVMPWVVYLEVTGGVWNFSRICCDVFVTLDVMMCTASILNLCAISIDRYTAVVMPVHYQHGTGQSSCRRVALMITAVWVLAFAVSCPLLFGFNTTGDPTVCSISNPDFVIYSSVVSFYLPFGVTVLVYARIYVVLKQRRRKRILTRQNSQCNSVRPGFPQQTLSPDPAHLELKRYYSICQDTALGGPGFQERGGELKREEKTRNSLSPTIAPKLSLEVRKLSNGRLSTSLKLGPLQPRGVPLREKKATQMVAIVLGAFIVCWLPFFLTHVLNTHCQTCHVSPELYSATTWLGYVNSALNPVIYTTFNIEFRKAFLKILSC
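Cells expressing the human receptor were seeded at 1500 cells/well, incubated overnight at 37 degrees C in 5% CO2, then exposed to library compounds with dopamine controls for 90 minutes at 37 degrees C before luminescent detection.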
ATXN2 expr inh = reduces ATXN2 reporter expression in HEK-293 cells; HEK-293 ATXN2-luciferase reporter, luminescence, 24 h; Potency, µM (highest dose often 57 µM), for inactives: at the top dose activity change, negative = inhibition, usual class: inhibitors; 0.72% of 360,000 active; AID 1745845; further: potency means the concentration at half of the fitted maximal effect; on the % scale 0 is the no-effect control and ±100 the full control effect; nearly all actives have a fitted effect of over 55% in size
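ATXN2-luciferase reporter cells (luciferase flanked by upstream and downstream ATXN2 gene portions) were treated 24 h at 37 °C with compounds at up to 57 uM. SteadyGlo luminescence gave expression; GF-AFC fluorescence gave viability.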
IL1B secr inh = inhibitors of inflammasome signaling (IL-1 beta secretion). THP-1 LPS/ATP IL-1B secretion, AlphaLISA, 16 h; stronger effect = lower value. activity change, % at 57.5 µM. 4.7% of 360,000 active; in the data active means activity change below about -50%; inconclusive means mostly about -30% to -49%; further: on the % scale 0 is the no-effect control and ±100 the full control effect
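THP-1 cells pretreated 1 hr with compounds (up to 57.5 uM final), then stimulated with LPS (250 ng/mL final) plus ATP (1.25 mM final); secreted IL-1B measured by AlphaLISA after 16 hr, decreased signal indicating inhibition.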
a7 integrin act = activators of alpha7 integrin expression for muscular dystrophy; Potency, µM (top dose mostly 38.3 µM), for inactives: at the highest dose activation, hits mostly activators; alpha7betagal myoblasts, beta-gal FDG fluorescence, 48 h; 0.064% of 350,000 active;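 further: potency means the concentration at half of the fitted maximal effect; 100% = response of the positive control SU9516; nearly all actives have a fitted effect of over 60% in size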
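Alpha7betagal+/- myoblasts (passage 13) were plated 16-24 hr, then exposed to compounds (1:260 dilution of DMSO stock) for 48 hours at 37C. After MPER lysis, β-galactosidase reporter activity was read as FDG fluorescence (ex 480/em 540) after 30 minutes.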
DRD3 agonist = agonists of human D3 dopamine receptor | P35462 | D3R DiscoveRx beta-arrestin cells, luminescence, 90 min | max activation, % | 0.58% of 410,000 active | AID 652048; in the data active means max activation above about 30%; further: 0% is about no effect
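Agonist mode: compounds and dopamine controls were applied to plated cells for 90 min at 37 degrees C after an overnight attachment at 1500 cells/well. Luminescent read-out followed 30 - 60 minutes at room temperature with DiscoveRx detection reagent.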
Active calls of the source: *; i = inactive; ? = inconclusive; nt = no result given; [ ] = remark or other dose. Unless noted, the call rests on the fitted dose curve; in most records, active means well fitted curve in the direction sought with a large enough effect; inconclusive means small, poorly fitted or top-dose-only effect, or another doubt; inactive means no such curve, though single readings can be large; an effect the other way counts as inactive or inconclusive.

SMILES	ATXN viability	D3 antag	ATXN2 expr inh	IL1B secr inh	a7 integrin act	DRD3 agonist
CSc1ccc(OC2(C)CCN(Cc3cc4ccccc4o3)C2)cc1 (stereo not drawn)	i	-74*	5%	18	nt	-5
CCOc1ccccc1N(C(=O)c1snc(C(N)=O)c1N)C(C(=O)NCc1ccccc1)c1ccc(O)cc1 (stereo not drawn)	i	-3	-14%	-67*	-25%	-6
N#C/C(=C/c1ccccc1[N+](=O)[O-])c1nc(C2CC2)cs1	?	7	?	?	-19%	4
Cc1ccc(/C=c2\sc3n(c2=O)CN(c2cccc(Br)c2)CN=3)o1	i	-14	-18%	-51*	1%	5
Cc1nc2ncnn2c(C)c1Cc1cccc(F)c1	i	9	-12%	20	34%	14
CC1CCc2sc(C(=O)NN=C3CCC(c4ccccc4)CC3)cc2C1 (stereo not drawn)	i	-1	nt	-1	11%	-5
Cc1ccc(C)n1-c1ccc(NC(=O)c2ccccc2)cc1	i	?	-17%	-53*	4%	-11
Cc1cccc(C(=O)OCC(=O)NC(=O)NC2CCCCC2)c1	?	-117*	nt	-18	-11%	3
CCCN1CCN(CCCNC(=O)C2CCCN(c3nc4ccc(OCC)cc4s3)C2)CC1 (stereo not drawn)	i	7	2%	9	-10%	23
CC(C)(C)CNC(=O)C1(C)CCN1C(=O)C1(c2ccccc2)CC1 (stereo not drawn)	i	0	-11%	31	nt	-6
CCOc1ccc(CNS(=O)(=O)c2c(C)nc3scc(C)n3c2=O)cc1OC	i	?	-6%	1	?	-10
CN1CCN(c2ccc(NC(=S)NC(=O)c3cccc4ccccc34)cc2)CC1	?	-12	nt	-100*	-44%	-2
COc1ccc(-c2cn3nc(SCC(=O)NC4CCCCC4)ccc3n2)cc1	i	-21	1%	25	4%	-14
CCCCCCSc1ccc([C@H]2N[C@@](CC(C)C)(C(=O)OC)[C@H]3C(=O)N(C)C(=O)[C@@H]23)cc1OC	?	0	3%	-53*	-8%	3
COc1ccc(B(O)O)c(CN2CCN(C(=O)OC(C)(C)C)CC2)c1	i	-8	8%	-8	4%	4
CC(C)SC1=NC(C)(C)C=C(/C=C/c2c(Cl)cccc2Cl)N1	i	1	-10%	-82*	-37%	-2
C=CCNCCCOc1ccc(Cl)cc1C(C)(C)C	i	13	-24%	-85*	-47%	-18
COC(=O)C1C(O)CCC2CN3CCc4c([nH]c5ccccc45)C3CC21 (stereo not drawn)	i	?	-1%	3	-2%	-12
CC(=O)Oc1ccccc1Cn1c(C)c(C(=O)NCc2ccc(F)cc2)sc1=O	i	7	0%	-18	nt	1
Cc1ccc2nc3c(c(Nc4ccc(C)c(C)c4)c2c1)CCC3	18µM*	nt	?	nt	nt	-22
CCN(C(=O)CCN1C(=O)/C(=C/c2ccccc2)SC1=S)C1CCS(=O)(=O)C1 (stereo not drawn)	i	-13	-2%	-83*	-64%	-8
Cc1[nH]c2ccccc2c1C(=O)c1cc(Cc2ccccc2)sc1N	nt	-2	nt	-51*	nt	-4
COc1ccc(CCN2C(=O)c3oc4ccc(F)cc4c(=O)c3C2c2ccc(C(C)(C)C)cc2)cc1 (stereo not drawn)	i	nt	-2%	nt	nt	6
CCOc1ccc(NC(=O)CSc2oc(-c3cccs3)nc2S(=O)(=O)c2ccc(C)cc2)cc1	i	nt	-1%	nt	nt	7
CCN(CC)c1ccc(NC(=O)Nc2ccc(C(C)=O)cc2)cc1	i	?	8%	-12	6%	-6
SMILES	ATXN viability	D3 antag	ATXN2 expr inh	IL1B secr inh	a7 integrin act	DRD3 agonist
O=S(=O)(c1ccccc1)N1CCC(O)(CSc2ccc(Cl)cc2)CC1	i	-3	-27%	?	15%	7
COc1ccc(S(=O)(=O)N2CCN(c3cc(-c4ccccc4)nc4ncnn34)CC2)cc1	i	40	-25%	-69*	-9%[7.66 µM]	6
CC(=O)NC1(NC(C)=O)CCN(C)C(c2ccccc2)C1C (stereo not drawn)	i	-7	3%	5	-6%	6
CCOC(=O)[C@]12CCC=C1N(CCC1=CCCCC1)C(=O)[C@H](CC(=O)NCCc1ccccc1OC)C2	i	24	-6%	-1	nt	0
Cc1ccn2c(NC3CCCC3)c(-c3ccncc3)nc2c1	i	4	13%	-11	-8%	-1
CCCCNC(=S)N1CCn2cccc2C1c1ccccc1 (stereo not drawn)	i	20	12%	2	-25%	-6
O=C(/C=C(/c1ccc(Cl)cc1)n1cncn1)c1ccccc1	i	2	2%	-58*	4%	-2
CN(C)S(=O)(=O)c1cccc(NC(=O)CN2C(=O)NC(CCc3ccccc3)C2=O)c1 (stereo not drawn)	i	-1	nt	32	12%	1
CN(C)CCCNC(=S)NCC(c1ccc(Cl)cc1Cl)c1c[nH]c2ccccc12 (stereo not drawn)	?	-23	25µM*	-104*	-78%	-11
N/C(=N/S(=O)(=O)c1ccccc1)c1cccc([N+](=O)[O-])c1	i	3	-21%	0	-5%	5
O=C(COc1ccc(Cl)cc1)N1CCN(c2ncccn2)CC1	i	-6	6%	5	0%	4
COc1ccc(CCC(C)NC2CCCCCCC2)cc1 (stereo not drawn)	i	-67*	2%	-73*	-17%	-11
CCN(C(=O)CSc1nnc(C)n1-c1ccc(C)cc1)c1c(N)n(Cc2ccccc2)c(=O)[nH]c1=O	i	-10	4%	16	-4%	6
CCOc1cccc(/C(O)=C2/C(=O)C(=O)N(CCOC)C2c2ccco2)c1 (stereo not drawn)	i	-55*	0%	10	-8%	-1
COc1cccc(/C=C/C(=O)NNC(=O)CCN2CCN(Cc3ccccc3)CC2)c1	i	-53*	-7%	-22	-22%	-20
Cc1cccc(N2CCN(C(=O)Cn3nc(C)n4cccc4c3=O)CC2C)c1 (stereo not drawn)	i	-6	5%	4	12%	-3
S=c1[nH]nc(-c2ccncc2)n1/N=C/C=C/c1ccccc1	i	?	-5%	0	-9%	-4

Source: PubChem BioAssay
